# Screening data: PubChem BioAssay, National Center for Advancing Translational Sciences (NCATS)
# MCF10A rereplic – A quantitative high throughput screen for small molecules that induce DNA re-replication in MCF 10a normal breast cells. Potency, µM (series often up to 46.1 µM), actives largely listed as activators. MCF 10A DNA re-replication, Hoechst nuclear intensity, 48 h. 350,000 tested, 2.9% active. AID 624296, 2012; also: nearly all actives have a fitted effect of over 50% in size
# IL-1B inflam inh – qHTS for Inhibitors of Inflammasome Signaling: IL-1-beta AlphaLISA Primary Screen | THP-1 LPS/ATP IL-1B secretion, AlphaLISA, 16 h; hits give low values | activity change, % at 57.5 µM | 360,000 tested, 4.7% active; in the data active = activity change below about -50%; inconclusive = mostly about -30% to -49%
#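 THP-1 cells pretreated 1 hr with compounds (up to 57.5 uM final), then stimulated with LPS (250 ng/mL final) plus ATP (1.25 mM final); secreted IL-1B measured by AlphaLISA after 16 hr, decreased signal indicating inhibition.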
# RORg inh – qHTS for inhibitors of ROR gamma transcriptional activity; 310,000 tested, 5.4% active; Drosophila S2 Gal4-RORgamma UAS-luciferase reporter, 20 h; Potency, µM (series often up to 53.6 µM), most hits filed as inhibitors; AID 2551, 2010; also: nearly all actives have a fitted effect of over 60% in size
# Target sequence (P51450 whole entry, looked up, the tested form may be a part): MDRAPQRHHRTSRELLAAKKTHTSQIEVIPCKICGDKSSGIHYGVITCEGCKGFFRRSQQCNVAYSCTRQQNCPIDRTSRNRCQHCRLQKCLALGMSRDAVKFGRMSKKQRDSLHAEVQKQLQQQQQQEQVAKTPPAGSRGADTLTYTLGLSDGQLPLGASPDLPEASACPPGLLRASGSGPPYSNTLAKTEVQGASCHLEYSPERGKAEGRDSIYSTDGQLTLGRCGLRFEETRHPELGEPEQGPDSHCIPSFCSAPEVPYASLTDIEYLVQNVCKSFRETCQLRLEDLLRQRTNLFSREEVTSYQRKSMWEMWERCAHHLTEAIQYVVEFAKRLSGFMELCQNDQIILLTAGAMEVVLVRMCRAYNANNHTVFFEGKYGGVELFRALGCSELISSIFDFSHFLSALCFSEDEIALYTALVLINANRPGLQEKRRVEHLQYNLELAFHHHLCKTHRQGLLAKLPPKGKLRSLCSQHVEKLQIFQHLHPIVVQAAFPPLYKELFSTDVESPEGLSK
#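 Stably transfected Drosophila Schneider cells are the test system, with ROR gamma fused to Gal4 and luciferase under UAS control; luminescence is read after 20 hr of 700 uM copper sulfate induction at ambient temperature.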
# Gal4-VP16 FLuc – VP16 counterscreen qHTS for inhibitors of ROR gamma transcriptional activity; 310,000 tested, 3.5% active; Drosophila S2 Gal4-VP16 UAS-luciferase, luminescence, 20 h; Potency, µM (series often up to 53.6 µM), actives largely listed as inhibitors;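 also: Gal4-VP16 expression switched on by copper sulfate through the metallothionein promoter; nearly all actives have a fitted effect of over 50% in size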
# SW480 rerep – A quantitative high throughput screen for small molecules that induce DNA re-replication in SW480 colon adenocarcinoma cells; SW480 DNA re-replication, Hoechst DNA content imaging, 48 h; Potency, µM (series often up to 46.1 µM), most hits filed as activators; 340,000 tested, 1.8% active; AID 624297, 2012; also: nearly all actives have a fitted effect of over 55% in size
#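 Per well, 250 cells were exposed to pinned compound for 48 hr. Nuclear DNA was visualised with Hoechst (40 min, 37 C) and total object intensity recorded by fluorescence scanning.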
# A number is an active result; . = inactive; ? = inconclusive; / = not tested or not shown; [ ] = dose if it differs, or a comment. Sampled rows, rich in hits. Any-hit rate of the full collection: about 11%. Unless noted, calls follow the shape of the dose curve; as a rule, active = well fitted curve in the direction sought with a large enough effect; inconclusive = small, poorly fitted or top-dose-only effect, or another doubt; inactive = no such curve, though single readings can be large; an effect the other way counts as inactive or inconclusive.
SMILES,MCF10A rereplic,IL-1B inflam inh,RORg inh,Gal4-VP16 FLuc,SW480 rerep
C=CCn1c(=NC(=O)c2sc3ccccc3c2Cl)sc2cc(S(N)(=O)=O)ccc21,.,.,?,?,?
Cc1ccc2nc3sc(C(=O)N4CCCc5ccccc54)c(N)c3cc2c1,?,.,.,.[0.365 µM],3.7µM
CCC(C)NC(=O)CSc1nnc(-c2ccc(OC)c(OC)c2)c(-c2ccc(OC)c(OC)c2)n1 (stereo not given),.,.,.,.,.
Cc1nnc(NC(=O)c2ccc(S(=O)(=O)N(C)Cc3ccccc3)cc2)o1,?,.,0.2µM,0.56µM,?
Cc1ccc(S(=O)(=O)N2[C@@H](c3ccc(Cl)cc3)C(C(=O)O)=C[C@H]2C(C)(C)C)cc1,.,.,/,/,.
Cc1[nH]nc(Nc2ccc(Br)cc2)c1[N+](=O)[O-],.,.,.,.,.
Cc1ccc(C(=O)CSc2nc(-c3ccccc3)ccc2C#N)cc1,3.7µM,.,.,.,?
Cc1ccc(-n2cc(CN3CCN(Cc4nccn4C)CC3)c(-c3cccc(C)c3)n2)cc1,.,-57,10µM,.,.
OCc1ccccc1O[C@H]1OC(CO)C(O)C(O)C1O (stereo not given in full),/,/,.,.,/
O=C(NCc1ccco1)C1CCN(C(=O)c2ccc([N+](=O)[O-])cc2)CC1,.,.,.,.,.
O=C(CSCc1ccccc1)N1CCN(S(=O)(=O)c2ccc(F)cc2)CC1,.,.,.,.,.
COc1ccc2nc(Nc3ccccc3)sc2c1,.,-67,?,.,.
COc1cc(C2c3[nH]c4ccccc4c3CC3C(=O)N4C(Cc5c([nH]c6ccccc56)C4c4cc(OC)c(OC)c(OC)c4)C(=O)N32)cc(OC)c1OC (stereo not given),/,/,.[10 µM],?,/
CC1(c2ccccc2)NC(=O)N(CC(=O)N(CC(=O)Nc2ccccc2C(F)(F)F)Cc2ccco2)C1=O (stereo not given),.,.,/,/,.
O=C(O)CCn1c(CO)nc2ccccc21,.,.,.,.,.
CN(C)c1ncnc2c1NC1=C(S2)C(=NCCCC(=O)O)CC(C)(C)C1,?,.,.,.,.
COc1ccc(NS(=O)(=O)c2ccc(OC)c(N(C)S(=O)(=O)c3ccc(Cl)cc3)c2)cc1,.,-82.9,?,11.2µM,.
COc1ccc(C(=O)OC2CC3CC[C@H](C2)N3C(C)=O)cc1OC (stereo not given in full),/,/,.,.,/
COC(=O)CC1Oc2cc3oc4c(c3cc2O1)C(=O)CC(C)(C)C4 (stereo not given),/,/,5µM,?,/
O=C(c1ccc(CS(=O)c2ccccc2Cl)o1)N1CCN(c2ccccc2)CC1 (stereo not given),?,.,.,.,2.6µM
CCN(CC(=O)Nc1ccc(OC)cc1)C(=O)CCc1nc2ccccc2c(=O)[nH]1,.,.,/,/,.
COc1ccccc1N(CC(=O)NCc1ccco1)S(=O)(=O)c1ccc(C)cc1,.,-84.6,.,.,.
COc1ccc2nc(C)cc(N/N=C/c3ccccc3)c2c1,23.1µM,-86.5,/,/,16.4µM
COc1cc(NC(=O)COC(=O)Cn2cnc3c2c(=O)n(C)c(=O)n3C)cc(OC)c1,.,.,/,/,.
Cc1cc(C)c(NC(=S)N(CCc2ccncc2)C(C)C)c(C)c1,.,.,.,.,.
SMILES,MCF10A rereplic,IL-1B inflam inh,RORg inh,Gal4-VP16 FLuc,SW480 rerep
CC(C)C(=O)NC(=S)Nc1ccccc1C(F)(F)F,.,.,5.01µM,?,.[9.22 µM]
CCc1nc(SCCO)c2oc3ccccc3c2n1,.,.,.,.,.
O=C(CN(CCO)Cc1ccccc1)N1CCN(S(=O)(=O)c2ccccc2)CC1,/,.,/,/,/
Cc1nn(-c2ccccc2)c(C)c1/C=N/n1c(-c2ccccc2Br)n[nH]c1=S,?,.,?,.,?
Cc1ccc(CNC(=O)Cc2ccc(-c3ccccc3)cc2)cc1,?,.,.,.,1.16µM
O=[N+]([O-])c1cc(Br)c(Nc2ccccc2)c([N+](=O)[O-])c1,?,-98,?,13µM,?
COc1cccc(C2c3cc4c(cc3OC(N3CCOCC3)C2C)OCO4)c1O (stereo not given),?,.,/,/,?
COc1ccc(COC(=O)C2CCN(S(=O)(=O)c3ccc(C)cc3)CC2)cc1,.,.,/,/,.
c1csc(CNc2ccnc(-c3ccc4c(c3)OCO4)n2)c1,/,/,.,.,/
COc1ccccc1N(CC(=O)NCCSCc1ccccc1)S(C)(=O)=O,.,.,.,.,.
O=C(O)c1ccc2nc(-c3ccccc3)sc2c1,.,.,?,2.51µM,.
O=C1Nc2c(Cl)cc(Cl)cc2C1=O,?,-92.6,/,/,?
Nc1sccc1C(=O)N1CCN(c2ccccc2)CC1,/,.,/,/,/
O=C(NCc1nnc(SCC(=O)N2CCN(c3ccccc3)CC2)o1)c1c(F)cccc1Cl,.,.,.,.,.
NCCc1nc(-c2ccccc2)cs1,.,-52.3,.,.,.
CCNc1nc(NC(C)CC)nc(ON=C(C)C)n1 (stereo not given),.,.,14µM,.,.
CC(=O)OC1CCC2(C)C3CCC4(C)C(C(C)=O)CCC4C3CC3OC32C1 (stereo not given),.,.,/,/,?
Cc1c(Cl)cccc1NC(=O)NCc1ccccn1,.,?,.,.,.
COc1cccc(NC(=O)/C=C/c2ccccc2[N+](=O)[O-])c1,.,.,.[10 µM],.,.
CC(=O)N1N=C(c2cccc([N+](=O)[O-])c2)OC1c1ccc(Cl)cc1Cl (stereo not given),?,-52,.,.,.
CC(O)(c1ccccc1)c1nc(-c2csc3ccccc23)cs1 (stereo not given),/,.,/,/,/
COc1ccccc1N(Cc1ccccc1)S(=O)(=O)c1cccc(C(=O)Nc2cc(C)ccn2)c1,.,?,6.3µM,10µM,.
Cc1ccc(C)c(CN2CCC(CNC(=O)Nc3cccc(Cl)c3C)CC2)c1,?,-65,.,.,?
C(=N\Nc1nc2ccccc2[nH]1)/c1ccc2c(c1)OCCO2,.,.,5.6µM,?,.
CC(Oc1ccc(Cl)cc1)C(=O)NNC(=S)NC(=O)c1ccco1 (stereo not given),?,.,13µM,?,.
COc1ccc(S(=O)(=O)NCc2ccccn2)cc1NC(=O)c1ccccc1C,3.66µM,.,/,/,7.31µM
Cn1c(C(=O)OC(C(=O)NC2CCCC2)c2cccnc2)cc2sccc21 (stereo not given),10.3µM,.,.,.,?
CS(=O)(=O)N1CCC(C(=O)Nc2ccccc2)CC1,.,.,.,.,.
NC(COCc1ccccc1)c1csc(Nc2cc(Oc3ccccc3)ncn2)n1 (stereo not given),/,-78.8,/,/,/
COc1ccc(-c2nc3cnc(N4CCOCC4)nc3n(Cc3cccc(OC)c3)c2=O)cc1,/,/,.,.,/
